Screening data from PubChem.
RBX1-CUL1 inh: inhibitors of human ROC1-CUL1 ubiquitin ligase activity. in vitro K48 di-Ub FRET, acceptor:donor ratio, 45 min. actives 0.6% (n = 140,000). inhibition, % at 10 µM; in the data active = inhibition above about 25%
Target sequence (P62877 whole entry, looked up): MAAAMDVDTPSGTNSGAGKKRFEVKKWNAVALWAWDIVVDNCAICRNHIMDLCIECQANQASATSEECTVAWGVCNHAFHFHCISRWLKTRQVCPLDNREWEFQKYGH
Target sequence (Q13616 whole entry, looked up): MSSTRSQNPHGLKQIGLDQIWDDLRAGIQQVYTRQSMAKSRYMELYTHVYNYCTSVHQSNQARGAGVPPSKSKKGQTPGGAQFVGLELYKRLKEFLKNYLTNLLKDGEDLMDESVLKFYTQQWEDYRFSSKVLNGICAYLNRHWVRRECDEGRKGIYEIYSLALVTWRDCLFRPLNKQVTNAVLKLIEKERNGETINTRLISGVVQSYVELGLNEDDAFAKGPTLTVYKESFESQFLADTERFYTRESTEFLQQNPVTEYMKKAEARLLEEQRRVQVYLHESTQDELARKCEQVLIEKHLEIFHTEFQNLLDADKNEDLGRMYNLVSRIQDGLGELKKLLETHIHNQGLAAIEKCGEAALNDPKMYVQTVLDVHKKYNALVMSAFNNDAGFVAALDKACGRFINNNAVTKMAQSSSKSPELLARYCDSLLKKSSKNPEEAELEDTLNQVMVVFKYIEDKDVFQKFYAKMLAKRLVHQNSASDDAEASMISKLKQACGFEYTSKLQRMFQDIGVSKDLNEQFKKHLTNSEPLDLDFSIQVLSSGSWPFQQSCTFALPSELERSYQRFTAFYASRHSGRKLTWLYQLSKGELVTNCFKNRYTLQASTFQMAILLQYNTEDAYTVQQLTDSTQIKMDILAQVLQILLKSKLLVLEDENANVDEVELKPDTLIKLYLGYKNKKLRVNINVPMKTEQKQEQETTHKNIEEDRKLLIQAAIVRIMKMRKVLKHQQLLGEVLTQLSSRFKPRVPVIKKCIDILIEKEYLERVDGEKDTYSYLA
Hits are given with their value. Only a selection was taken, and hits are over-represented in it overall.

What do the screens show for `CC1=NN(c2ccc(C)cc2)C(=O)/C1=C\c1ccc(OC(C)C)cc1`?
RBX1-CUL1 inh: inactive

Results for CC1(C)CC(=O)C2C(=NC3=C(C(=O)c4ccccc43)C2c2ccccc2Br)C1 (stereo unspecified) ?
RBX1-CUL1 inh: inactive

Results for COCCN1C(=O)/C(=C/c2ccccc2OCc2cccc(C(=O)O)c2)SC1=Nc1ccccc1 ?
RBX1-CUL1 inh: 68

How did O=C1Nc2ccc(Br)cc2/C1=C/c1cc(O)c(O)c(Br)c1 do in these assays?
RBX1-CUL1 inh: 66

How did Nc1ncc2c3c1c(=O)c1ccccc1n3CCC2 do in these assays?
RBX1-CUL1 inh: 50.0

How did CCSC(=O)c1ccc(C(=O)SCC)s1 do in these assays?
RBX1-CUL1 inh: inactive

What do the screens show for `CCOc1cc(C(c2c(C)[nH][nH]c2=O)c2c(C)[nH][nH]c2=O)cc(I)c1OC`?
RBX1-CUL1 inh: inactive

Results for COc1cc(CNC(C)(C)C)ccc1OCC(O)CN1CCCC1 (stereo unspecified) ?
RBX1-CUL1 inh: 99.2

Results for Cc1ccc(C2C(C#N)C(=N)SC(=N)C2C#N)o1 (stereo unspecified) ?
RBX1-CUL1 inh: 40

Results for CCOC(=O)C1(CCOC)CCN(Cc2cn[nH]c2-c2cc(C)ccc2C)CC1 ?
RBX1-CUL1 inh: inactive

How did O=C1CC(O)(C(F)(F)F)Oc2c1ccc1ccccc21 (stereo unspecified) do in these assays?
RBX1-CUL1 inh: inactive

What do the screens show for `Cc1ccc(C(=O)/C(C#N)=N\Nc2ccc(Br)cc2)cc1`?
RBX1-CUL1 inh: inactive

Results for COc1ccc(N=CC2C(=O)NC(=S)N(c3ccc(OC)cc3)C2=O)cc1 (stereo unspecified) ?
RBX1-CUL1 inh: inactive

How did CCCn1cnc(NC(=O)NCCc2cccc(OC)c2OC)n1 do in these assays?
RBX1-CUL1 inh: inactive

What do the screens show for `COc1ccc(/C=C2\C(=O)N(Cc3ccco3)C(=O)N(C(C)C)C2=O)c(OC)c1`?
RBX1-CUL1 inh: 101

How did O=C1Nc2ccc(Br)cc2C1=Cc1nc2ccccc2c(=O)n1Cc1ccccc1 do in these assays?
RBX1-CUL1 inh: inactive

How did N#CC1=C(c2ccco2)C2CCCCC2=NC1=S (stereo unspecified) do in these assays?
RBX1-CUL1 inh: inactive

Results for COc1ccc2[nH]c3c(c2c1)CCNC3c1ccccc1Cl (stereo unspecified) ?
RBX1-CUL1 inh: inactive

What do the screens show for `O=C(NCc1ccco1)c1nn2c(C(F)(F)F)cc(-c3cc(Br)cs3)nc2c1Br`?
RBX1-CUL1 inh: inactive

Results for Cc1ccc(C(=O)C2C(=N)N(c3ccccc3)C3=C(C(=O)CCC3)C2c2ccccc2)cc1 (stereo unspecified) ?
RBX1-CUL1 inh: inactive

How did Cc1ccc(N2NC(=O)/C(=C/c3cc4c(cc3Cl)OCO4)C2=O)cc1C do in these assays?
RBX1-CUL1 inh: 64.5

How did Cc1ccc2c(c1)C(=O)C(C(c1ccccc1Cl)C1C(=O)Oc3ccc(C)cc3C1=O)C(=O)O2 (stereo unspecified) do in these assays?
RBX1-CUL1 inh: 63.3

How did CC(C)CNC(=O)c1coc(COc2cccc3cccnc23)n1 do in these assays?
RBX1-CUL1 inh: inactive

How did CNS(=O)(=O)c1cnccc1N1CCN(C(C)C)CC1 do in these assays?
RBX1-CUL1 inh: inactive

How did CCOc1cc(-c2ccc(O)c(O)c2)cc(=Nc2ccc(Br)cc2)c2c(C)oc(C)c12 do in these assays?
RBX1-CUL1 inh: 50

What do the screens show for `Cc1ccccc1N1C(=O)C(=Cc2ccc(N(C)C)cc2)C(=O)N(c2ccccc2C)C1=O`?
RBX1-CUL1 inh: inactive

Results for Cc1ccc(N=Cc2cc3c(cc2O)OC(=N)C(C#N)C3c2cccc(F)c2)c(C)c1 (stereo unspecified) ?
RBX1-CUL1 inh: inactive

Results for Cc1cc(C)cc(OCC(=O)Nc2ccccc2OC(F)F)c1 ?
RBX1-CUL1 inh: inactive

Results for CC1=NN(c2ccccc2)C(=O)/C1=C\C1=Nc2ccccc2C1 ?
RBX1-CUL1 inh: inactive

Results for COc1ccc(CCNC(=S)Nc2cc(Cl)ccc2Cl)cc1OC ?
RBX1-CUL1 inh: inactive

What do the screens show for `CC(=O)N1CCN(Cc2nc(-c3ccc(C(F)(F)F)cc3)no2)CC1`?
RBX1-CUL1 inh: inactive

How did COc1ccc2c(=O)c(Br)cccc2c1OC do in these assays?
RBX1-CUL1 inh: inactive

Results for COc1cc(Cc2nccc3cc(OC)c(OC)cc23)c(N=NN(C)C)cc1OC ?
RBX1-CUL1 inh: inactive

How did COc1ccc2c(c1)-c1nc(-n3ncc(C(=O)N4CCN(C5CCCC5)CC4)c3C)ncc1CC2 do in these assays?
RBX1-CUL1 inh: inactive

How did Cc1cc(Br)c(NC(=O)CN2CCC(C)CC2)cc1C do in these assays?
RBX1-CUL1 inh: inactive

What do the screens show for `CN1C(=O)CC(C(C)(C)C)=NC1=O`?
RBX1-CUL1 inh: inactive

What do the screens show for `C=CCOC(=O)C1=C(C)N=C(SCC(=O)NC(=O)OCC)C(C#N)C1c1cccnc1` (stereo unspecified)?
RBX1-CUL1 inh: inactive

What do the screens show for `CCOc1cc(-c2cc(N)no2)cc(OCC)c1OCC`?
RBX1-CUL1 inh: inactive

Results for CCOc1ccccc1/C=C1\SC(=Nc2ccc(C(=O)OC)cc2)N(C)C1=O ?
RBX1-CUL1 inh: inactive

How did N#CC1C(=N)Oc2cc(O)c(C=Nc3ccc(Cl)c(Cl)c3)cc2C1c1cccc(I)c1 (stereo unspecified) do in these assays?
RBX1-CUL1 inh: inactive

How did CC(C)OC(=O)c1ccc(-c2ccc(/C=C3/C(=O)NN(c4ccccc4)C3=O)o2)cc1 do in these assays?
RBX1-CUL1 inh: inactive

What do the screens show for `CC1=NN(c2ccccc2)C(=O)/C1=C/c1cc(C)n(-c2cccc(C(F)(F)F)c2)c1C`?
RBX1-CUL1 inh: inactive

Results for CCOC(=O)c1c(-c2cc(C)ccc2C)csc1NC(=O)c1ccc(F)cc1 ?
RBX1-CUL1 inh: inactive

What do the screens show for `CN=C1N=NC(Nc2ccccc2F)C(=N)O1` (stereo unspecified)?
RBX1-CUL1 inh: inactive

Results for COc1ccc2c(c1)C(O)(C(F)(F)F)C(=O)O2 (stereo unspecified) ?
RBX1-CUL1 inh: inactive

How did O=C1NN(c2cccc(Cl)c2)C(=O)/C1=C\c1ccc(-c2ccc(C(=O)O)c(Cl)c2)o1 do in these assays?
RBX1-CUL1 inh: 44.1

What do the screens show for `CCCc1cc(=O)[nH]c(-c2cccc(CN3CCN(C)C(CCO)C3)c2)n1` (stereo unspecified)?
RBX1-CUL1 inh: inactive

Results for CC1=CC2=NC(=O)CC(C)(C(=O)O)N2C=C1 (stereo unspecified) ?
RBX1-CUL1 inh: inactive

Results for COc1ccc2occ(C(=O)c3coc4ccc(OC)cc34)c2c1 ?
RBX1-CUL1 inh: inactive

Results for c1ccc2oc(SCCCCCCSc3nc4ccccc4o3)nc2c1 ?
RBX1-CUL1 inh: inactive
